Assay results taken from PubChem BioAssay AID1159580 (chemical genetic matrix, 2015).
Screen size: about 5,500 compounds; about 2,000 (36%) were called active. Not shown: some 18% with an inconclusive outcome. No stated cut-off is given here; in the data, active means normalized growth mostly below about 0.91 (no sharp cut-off); inconclusive means no clear call, values can overlap the other calls; inactive means mostly above about 0.92. The list shows a part of the results.

Assay: chemical genetic growth profiling, strain panel (AID 1159580);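 further: tested at 20 µM; growth read once vehicle control cultures reached saturation at 30 °C; 1 = growth at the plate median or of vehicle wells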
Details: S. cerevisiae deletion strains, growth OD

Measured: normalized growth

CCCN(CCC)CCc1ccc(O)c(O)c1
inactive: locus YAL040C, strain CLN3, stronger effect = lower value 1.03 | locus YCL061C, strain MRC1 (second series), stronger effect = lower value 1 | locus YDR363W, strain ESC2, stronger effect = lower value 1.04 | locus YER002W, strain NOP16, stronger effect = lower value 1.01 | locus YGR078C, strain PAC10, stronger effect = lower value 0.992 | locus YMR263W, strain SAP30, stronger effect = lower value 0.995 | locus YNL153C, strain GIM3, stronger effect = lower value 1 | locus YNL175C, strain NOP13, stronger effect = lower value 0.997 | locus YNL197C, strain WHI3, stronger effect = lower value 1 | locus YNL224C, strain SQS1, stronger effect = lower value 0.994 | locus YNL322C, strain KRE1, stronger effect = lower value 1.02 | locus YOR083W, strain WHI5 (second series), stronger effect = lower value 1.01 | locus YPL241C, strain CIN2, stronger effect = lower value 1
